Molecules are shown by their SMILES. “And” between values parts separate entries of the source, which are not always exact repeats. Equal entries are not always repeated. This is part of a sample that, as a whole, favours compounds with a hit. Of some 83,000 tested, about 20% had one in any assay.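 Values shown are percent growth following 48 h exposure of cells in 96-well plates to a single concentration of compound; below 10 was considered active.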 The source made the active and inactive calls.

Data on 40 compounds can be found in PubChem BioAssay (NCI).

This experiment relates to MDA-MB-468 breast. Briefly: NCI-60 one-dose screen, 48 h (100 = growth as untreated, 0 = no growth, -100 = all killed). The note with it: 10 µM unless noted.
Consider `C=C1C(=O)O[C@H]2[C@H]1CC/C(COC(=O)/C=C/C(=O)OC/C1=C/CC[C@@]3(C)O[C@H]3[C@H]3OC(=O)C(=C)[C@@H]3CC1)=C\CC[C@@]1(C)O[C@@H]21`, for which the growth is -5.97% (active).
The figure for `C=C(C)[C@@H]1CC[C@]2(c3nnc(-c4ccncc4)o3)CC[C@]3(C)[C@H](CC[C@@H]4[C@@]5(C)CCC(=O)NC(C)(C)[C@@H]5CC[C@]43C)[C@@H]12` is 92.7% (inactive); for `Cc1nc(NN)c([N+](=O)[O-])c(NN)n1` it is 122% (inactive); for `Cc1cc(C(=O)Nc2ncc(Cc3cccc(C(F)(F)F)c3)s2)c2ccccc2n1` it is 1.69% (active).
As to `CCCC(=O)NC(c1ccc(N(CC)CC)cc1)c1cc(C)c2cccnc2c1O` (stereo not given), the growth was -16.1% (active).
The figure for `CCCCCCCCNC(=O)[C@@H](N)CSCOC(C)=O` is 89.8% (inactive); for `C=CCNc1nc(NN2C(=O)c3cccc4cccc(c34)C2=O)nc(-n2cnc3ccccc32)n1` it is 80.5% (inactive).
The figure for `O=C1c2cccnc2C(=O)c2nc3cc(N4CCN(C5CC5)CC4)ccc3nc21` is -22% (active).
The figure for `c1ccc2c(N3CCCCC3)ncnc2c1` is 75.9% (inactive); for `CC1(C)S[C@@H]2[C@H](NC(=O)[C@H](C(=O)O)c3cccs3)C(=O)N2[C@H]1C(=O)O` it is 102% (inactive).
`CCOC(=O)c1ccc2c(c1)nc(-c1ccccc1)n2C1CCCCC1`: the growth was 118% (inactive).
The figure for `CCCCCCCCOC(=O)CC[C@@H](C)[C@H]1CC[C@H]2[C@@H]3[C@H](OC(=O)CCN)C[C@@H]4C[C@H](OC(=O)CCN)CC[C@]4(C)[C@H]3C[C@H](OC(=O)CCN)[C@]12C` is 3.95% (active); for `CCC(CC)COC(=O)c1ccc(O)c(O)c1` it is 80.6% (inactive).
As for `O=C(CSc1nc2ccccc2c(=O)n1-c1ccccc1)N/N=C/c1ccc(Oc2ccc(Br)cc2)cc1`, the growth was 65.1% (inactive).
The figure for `NC1(c2ccc(-c3nc4ccn5c(=O)[nH]nc5c4cc3-c3ccccc3)cc2)CCC1` is -32.4% (active); for `O=C1Nc2cc(-c3ccc(NC(=O)C4CC4)cc3)ccc2/C1=C/c1ccc[nH]1` it is 0.756% (active); for `COC(=O)c1cc2c3c(cc(O)c2[nH]1)N(C(=O)C1Cc2cc(OC)c(OC)c(OC)c2N1)CC3CCl` (stereo not given) it is -41.8% (active).
The figure for `COc1ccc(CSc2nnc(SCC(=O)Nc3ccc(Cl)cc3)s2)cc1` is 91.1% (inactive); for `OCc1cnccc1NCCCCOc1ccc(Oc2ccccc2)cc1` it is 30.5% (inactive); for `CN(C)c1ccc(N)c2ccccc12` it is 57.8% (inactive).
Turning to `Cc1c2cccnc2c(C)c2c1c1cc(CO)ccc1n2C`, the growth is -48.7% (active).
Regarding `C(CCCC1=NCCO1)CCCC1=NCCO1`, the growth was 95% (inactive).
The figure for `COc1ccc(OCC(CO)N2CCN(c3ccccc3)CC2)cc1` (stereo not given) is 99.6% (inactive); for `COC(=O)c1c2c(c[n+]([O-])c1C)C(=O)C=C(NCc1ccccc1)C2=O` it is -74.9% (active); for `Cc1ccc(NS(=O)(=O)c2ccc(-c3cnc(C4CC4)o3)cc2)cc1` it is -0.814% (active).
The figure for `N=C(N)c1ccc(-c2ccc(-c3cc(Cl)cc(Cl)c3)s2)nc1` is 15.7% (inactive); for `O=[N+]([O-])c1ccc(/C=N\Nc2ccccc2)cc1` it is 94.7% (inactive); for `COc1ccc(C(=O)Nc2cccc(-c3cc(=O)c4c(OC)c(OC)c(OC)cc4o3)c2)cc1` it is 75.2% (inactive).
`CCCCCCCCCc1cc(CN2CCCCC2)c(O)c(CN2CCCCC2)c1`: the growth was 40.4% (inactive).
For `NS(=O)(=O)c1cc(Br)c2c(c1)S(=O)(=O)NCN2`, the growth was 126% (inactive).
For `COC(=O)c1ccc(NC(N)=NCC(C)(C)COc2ccc(C(F)(F)F)cc2)nc1`, the growth was 17.1% (inactive).
With `COc1ccc(-c2nc3ccc(-c4nnc(SCC(=O)Nc5ccc(C(C)=O)cc5)o4)cc3[nH]2)cc1`, the growth is 109% (inactive).
Regarding `Fc1ccccc1-c1nc(-c2nc3cc(Cl)c(Cl)cc3[nH]2)c2ccccn12`, the growth was 63.1% (inactive).
`c1ccc(Nc2nc(Nc3ccccc3)nc(Nc3ccccc3)n2)cc1`: the growth is 93.8% (inactive).
The figure for `CCOC(=O)c1cc(C(=O)c2cc(OC)c(OC)c(OC)c2)n2ncc3ccccc3c12` is 66% (inactive); for `CCOc1ccc2nc3cc(N)ccc3c(N)c2c1` it is -84.6% (active) and -33.5% (active); for `Oc1ccc(Cl)cc1-c1cc(-c2ccc(F)cc2)n[nH]1` it is -0.461% (active).
Turning to `O=C(O)c1cn(C2CC2)c2cc(N3CCN(C(=O)CSc4nnc(-c5ccc(Cl)cc5)n4-c4ccccc4)CC3)c(F)cc2c1=O`, the growth was 101% (inactive).
The figure for `O=C1C(Br)=CC2C1C1C3CCC3C2(Br)C12OCCO2` (stereo not given) is 19.4% (inactive); for `O=C1CCC23OC(C(O)c4ccccc4N12)C1C(Br)=NOC13` (stereo not given) it is 115% (inactive).
